The source made the active and inactive calls. Unless noted, no rule for the calls is given here.
How the values were obtained:
[1] = system: Wnt5a (protein binding on small-molecule microarray); experiment: Wnt5a binders on small-molecule microarray, primary screen, biophysical, 635/667 nm fluorescence (AID 1142); conditions: 635 nm fluorescence, higher = more signal;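 also: fluorescence read at 667 nm with signal to noise per printed feature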
[2] = cell viability in Huh7 cells, primary screen, cytotoxicity control for HCV replication inhibitor project, CellTiter-Glo luminescence, basal, 48 h (AID 1143); conditions: Huh7 HCV replicon, higher = more signal, called active from +8 up or from −8 down;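 also: Huh7 hepatoma cells carrying a hepatitis C replication reporter with no stimulus; test concentration not given here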
[3] = P. aeruginosa biofilm formation inhibitors, primary screen, PAO1 strain, BacTiter-Glo luminescence, LB-PBS (AID 1144); conditions: 12 h, higher = more signal
[4] = CREB reporter modulators without forskolin, primary screen, cell-based, PC12, CRE-LacZ reporter, unstimulated (AID 1145); conditions: no forskolin, luminescence, 4.5 h, higher = more signal, called active from +8 up or from −8 down
[5] = CREB reporter modulators under forskolin, primary screen, cell-based, PC12, CRE-LacZ reporter, forskolin-stimulated (AID 1146); conditions: luminescence, 4.5 h, higher = more signal, called active from +8 up or from −8 down;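 also: PC12 cells with 6xCRE LacZ reporter stimulated by forskolin 10 µM; beta-galactosidase reporter signal reflecting CREB driven transcription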
[6] = target: Streptavidin (Streptomyces avidinii) (UniProt P22629); experiment: streptavidin binders on small-molecule microarray, primary screen, artefact control for SMM compound annotation, biophysical, 635/667 nm fluorescence (AID 1147); conditions: streptavidin binding, higher = more signal;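 also: signal reflects streptavidin binding to arrayed compounds as a control protein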
[7] = small-molecule binders of probe aInhba, primary screen, biochemical, small-molecule microarray, 635/667 nm fluorescence (AID 1148); conditions: higher = more signal;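 also: score merges 667nm spot fluorescence with signal-to-noise for antibody binding to printed compounds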
[8] = target: Torsin-1A (Homo sapiens) (UniProt O14656); experiment: torsin A binders from cell lysate, primary screen, small-molecule microarray, wild-type, 635/667 nm (AID 1149); conditions: COS7 hTOR1A-WT lysate, 635 nm fluorescence, higher = more signal
[9] = target: Torsin-1A (Homo sapiens) (UniProt O14656); experiment: small-molecule binders of mutant TOR1A in lysate, primary screen, cell lysate, small-molecule microarray, COS7 lysate, 635/667 nm fluorescence (AID 1150); conditions: COS7 hTOR1A mutant lysate, 635 nm fluorescence, higher = more signal;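 also: score pools 667 nm emission and signal to noise measuring lysate protein binding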
[10] = system: Sonic hedgehog protein (Shh); experiment: small-molecule binders of Shh protein, primary screen, biochemical, small-molecule microarray, 635/667 nm fluorescence (AID 1151); conditions: small-molecule microarray binding, 635 nm fluorescence; higher = more signal;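 also: Shh protein binding to compounds spotted on small-molecule microarray slides; score combines spot fluorescence intensity with signal-to-noise across triplicate slides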
[11] = E. coli DRC41 culture turbidity changes, primary screen, E. coli filamentation inducer project, strain DRC41, OD650, 48 h (AID 1152);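 also: E. coli MC1000 strain DRC41 lacking acrAB efflux pump and sulA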; conditions: E. coli DRC41 (acrAB sulA), higher = more signal, called active from +8 up or from −8 down
[12] = small-molecule binders of probe aLefty1, primary screen, biochemical, small-molecule microarray, 635/667 nm fluorescence (AID 1153); conditions: higher = more signal;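 also: score merges spot fluorescence with signal-to-noise ratio from the scanned slide images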
[13] = PSAC antagonists in infected red cells, primary screen, cell-based, P. falciparum Indochina, OD700, 1 h (AID 1154); conditions: P. falciparum Indochina infected RBC osmotic lysis, higher = more signal, called active from +8 up or from −8 down
[14] = PSAC antagonists in infected red cells, primary screen, cell-based, P. falciparum Indochina, OD700, 2 h (AID 1155);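 also: lysis reports solute entry through the parasite surface anion channel PSAC; channel blockers reduce lysis of infected cells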; conditions: P. falciparum Indochina infected erythrocytes, osmotic lysis OD700; higher = more signal, called active from +8 up or from −8 down
[15] = osmotic lysis modulators in infected erythrocytes, primary screen, PSAC antagonist project, cell-based, P. falciparum Indochina, OD700, 3 h (AID 1156); conditions: higher = more signal, called active from +8 up or from −8 down
[16] = PSAC antagonists in infected red cells, primary screen, cell-based, P. falciparum Indochina, OD700, 18 h (AID 1157); conditions: P. falciparum Indochina infected erythrocytes, osmotic lysis OD700, 18 h; higher = more signal, called active from +8 up or from −8 down
[17] = modulators of S6 phosphorylation in cells, primary screen, cell-based, A549, cytoblot, luminescence, serum-stimulated (AID 1158); conditions: A549 phospho-S6 cytoblot, 5 h, higher = more signal;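 also: serum-stimulated A549 lung adenocarcinoma cells; signal is phosphorylated S6 detected by cytoblot immunostaining with HRP secondary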
[18] = target: NADPH oxidase 2 (Homo sapiens) (UniProt P04839); experiment: NOX2-dependent H2O2 signal modulators, primary screen, NOX inhibitor project, cell-based, HEK293-NOX2, PMA-stimulated, Amplex Red fluorescence (AID 1159); conditions: 45 min, higher = more signal, called active from +8 up or from −8 down; also: test concentration not given here
[19] = target: NADPH oxidase 4 (Homo sapiens) (UniProt Q9NPH5); experiment: NOX4-dependent H2O2 signal modulators, primary screen, NOX inhibitor project, cell-based, HEK293-NOX4, tetracycline-induced, Amplex Red fluorescence (AID 1160); conditions: 45 min, higher = more signal, called active from +8 up or from −8 down
[20] = target: NADPH oxidase 5 (Homo sapiens) (UniProt Q96PH1); experiment: NOX5-dependent H2O2 signal modulators, primary screen, NOX inhibitor project, cell-based, HEK293-NOX5, Amplex Red fluorescence (AID 1161); conditions: HEK293-NOX5, ionomycin, 45 min, higher = more signal
Sequence of NADPH oxidase 5 (Homo sapiens) (Q96PH1 whole entry, looked up): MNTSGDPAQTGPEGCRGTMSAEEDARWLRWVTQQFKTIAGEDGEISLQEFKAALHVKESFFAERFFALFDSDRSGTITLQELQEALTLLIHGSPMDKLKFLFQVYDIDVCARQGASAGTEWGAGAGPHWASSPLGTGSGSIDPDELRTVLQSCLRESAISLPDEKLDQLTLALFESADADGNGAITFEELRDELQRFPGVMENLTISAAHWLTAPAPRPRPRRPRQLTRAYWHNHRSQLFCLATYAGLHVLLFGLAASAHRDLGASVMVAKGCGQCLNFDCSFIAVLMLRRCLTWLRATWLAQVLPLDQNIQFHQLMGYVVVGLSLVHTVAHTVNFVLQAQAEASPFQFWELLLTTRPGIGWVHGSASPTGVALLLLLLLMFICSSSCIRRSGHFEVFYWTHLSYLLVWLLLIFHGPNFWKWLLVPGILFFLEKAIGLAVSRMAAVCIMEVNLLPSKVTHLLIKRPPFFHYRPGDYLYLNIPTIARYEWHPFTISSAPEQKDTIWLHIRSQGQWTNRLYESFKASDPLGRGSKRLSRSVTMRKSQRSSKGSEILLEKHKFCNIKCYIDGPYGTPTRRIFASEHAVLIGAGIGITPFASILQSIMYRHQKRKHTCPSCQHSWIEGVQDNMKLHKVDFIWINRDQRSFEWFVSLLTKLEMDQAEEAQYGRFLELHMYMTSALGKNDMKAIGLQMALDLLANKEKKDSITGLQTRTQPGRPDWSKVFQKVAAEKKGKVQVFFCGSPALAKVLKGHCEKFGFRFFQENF

Sequence of Torsin-1A (Homo sapiens) (O14656 whole entry, looked up): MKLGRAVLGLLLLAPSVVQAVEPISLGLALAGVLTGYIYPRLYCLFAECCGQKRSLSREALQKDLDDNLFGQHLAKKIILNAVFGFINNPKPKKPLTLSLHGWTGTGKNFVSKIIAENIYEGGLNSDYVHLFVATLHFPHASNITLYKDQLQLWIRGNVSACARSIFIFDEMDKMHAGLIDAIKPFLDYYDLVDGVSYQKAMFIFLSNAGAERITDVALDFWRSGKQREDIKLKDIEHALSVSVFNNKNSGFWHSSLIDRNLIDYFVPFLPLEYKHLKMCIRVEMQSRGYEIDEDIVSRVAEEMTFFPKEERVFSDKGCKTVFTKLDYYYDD
Sequence of Streptavidin (Streptomyces avidinii) (P22629 whole entry, looked up): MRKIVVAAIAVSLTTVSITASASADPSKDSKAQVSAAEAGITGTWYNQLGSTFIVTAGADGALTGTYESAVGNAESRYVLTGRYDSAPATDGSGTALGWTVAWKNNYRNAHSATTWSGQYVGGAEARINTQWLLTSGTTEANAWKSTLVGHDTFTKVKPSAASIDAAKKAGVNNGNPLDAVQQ
Sequence of NADPH oxidase 2 (Homo sapiens) (P04839 whole entry, looked up): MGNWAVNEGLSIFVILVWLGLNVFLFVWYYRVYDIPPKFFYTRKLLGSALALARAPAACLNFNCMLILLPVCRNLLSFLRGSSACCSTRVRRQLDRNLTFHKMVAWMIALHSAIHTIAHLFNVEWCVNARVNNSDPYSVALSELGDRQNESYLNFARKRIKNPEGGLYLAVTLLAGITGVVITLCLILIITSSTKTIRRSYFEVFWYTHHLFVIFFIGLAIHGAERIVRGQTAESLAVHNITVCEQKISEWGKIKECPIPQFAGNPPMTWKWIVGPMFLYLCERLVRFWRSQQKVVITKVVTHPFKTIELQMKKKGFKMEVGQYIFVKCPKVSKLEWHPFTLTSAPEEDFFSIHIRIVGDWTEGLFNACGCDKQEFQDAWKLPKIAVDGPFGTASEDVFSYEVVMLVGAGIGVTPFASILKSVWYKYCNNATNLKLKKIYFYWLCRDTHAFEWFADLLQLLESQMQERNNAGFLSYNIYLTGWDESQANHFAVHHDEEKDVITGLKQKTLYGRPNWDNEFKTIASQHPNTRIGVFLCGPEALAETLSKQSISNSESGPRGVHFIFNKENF
Sequence of NADPH oxidase 4 (Homo sapiens) (Q9NPH5 whole entry, looked up): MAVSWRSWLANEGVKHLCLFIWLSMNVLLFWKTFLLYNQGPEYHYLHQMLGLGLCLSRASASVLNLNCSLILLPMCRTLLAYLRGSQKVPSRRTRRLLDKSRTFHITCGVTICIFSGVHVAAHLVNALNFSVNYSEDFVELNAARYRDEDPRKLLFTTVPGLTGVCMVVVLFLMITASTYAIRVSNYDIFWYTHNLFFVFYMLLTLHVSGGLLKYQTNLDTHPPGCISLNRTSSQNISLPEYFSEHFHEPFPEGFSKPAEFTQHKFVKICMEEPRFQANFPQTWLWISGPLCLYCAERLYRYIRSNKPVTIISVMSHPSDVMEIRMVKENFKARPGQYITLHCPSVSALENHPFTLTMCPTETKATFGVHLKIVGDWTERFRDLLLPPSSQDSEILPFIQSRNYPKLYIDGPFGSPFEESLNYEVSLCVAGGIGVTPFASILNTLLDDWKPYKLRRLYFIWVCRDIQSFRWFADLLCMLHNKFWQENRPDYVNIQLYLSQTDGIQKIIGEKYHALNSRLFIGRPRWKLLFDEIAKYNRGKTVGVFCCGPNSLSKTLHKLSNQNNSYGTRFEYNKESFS

Row | Structure (SMILES) | composite z-score [1] | z-score [2] | z-score [3] | z-score [4] | z-score [5] | composite z-score [6] | composite z-score [7] | composite z-score [8] | composite z-score [9] | composite z-score [10] | z-score [11] | composite z-score [12] | z-score [13] | z-score [14] | z-score [15] | z-score [16] | z-score [17] | z-score [18] | z-score [19] | z-score [20]
1 | CC(C)c1nc2cc(Br)ccc2c(=O)o1 | 0.432 | -0.232 (inactive) | -0.523 (inactive) | -0.348 (inactive) | -0.524 (inactive) | 0.632 | -0.0736 | 0.0358 | 0.244 | 0.116 | 0.537 (inactive) | 0.202 | 2.79 (inactive) | 0.153 (inactive) | 0.958 (inactive) | 0.303 (inactive) | -0.228 | -0.421 (inactive) | -0.0107 (inactive) | 0.118
2 | CCCC=C(CCC)[C@@H](NC(=O)OCC(C)C)c1ccc(C(=O)OC)cc1 | -0.0326 | -1.07 (inactive) | 0.3 (inactive) | -1.72 (inactive) | 0.291 (inactive) | 0.153 | -0.154 | 0.841 | 0.104 | 0.23 | -0.531 (inactive) | 0.506 | -1.17 (inactive) | -0.781 (inactive) | -1.07 (inactive) | -1.47 (inactive) | 1.31 | 0.115 (inactive) | 1.89 (inactive) | 1.97
3 | CO[C@H]1O[C@H](CO)[C@@H](OC(=O)Nc2ccc3c(c2)OCO3)[C@H](OC(=O)Nc2ccccc2-c2ccccc2)[C@H]1OC(=O)Nc1ccccc1-c1ccccc1 | 1.07 | -5.61 (inactive) | -0.378 (inactive) | 1.5 (inactive) | -1.05 (inactive) | 0.2 | 0.196 | 0.384 | 1.55 | 0.333 | -0.133 (inactive) | -0.0536 | 2.14 (inactive) | 0.825 (inactive) | -0.124 (inactive) | 1.21 (inactive) | -0.311 | -4.55 (inactive) | -0.707 (inactive) | -0.848
4 | O=C1C2C=CC(C(O)C3CCCCC3)N(n3cnnc3)C2C(=O)N1Cc1ccccc1 (stereo not given) | 0.364 | -4.7 (inactive) | -1.2 (inactive) | -0.135 (inactive) | -0.233 (inactive) | 0.203 | 0.229 | 0.187 | 0.64 | 1.65 | 0.253 (inactive) | 0.375 | 2.45 (inactive) | -0.471 (inactive) | 0.312 (inactive) | -1.6 (inactive) | 1.75 | -4 (inactive) | -0.921 (inactive) | -5.07
